Reference: the supplement of paper PMC8728848
This excerpt belongs to a sample that is enriched for the strongest signals.

Key:
Test in all cases: glycan array binding signal (z-score within array); higher = stronger binding
Conditions in all cases: glycan notation: IUPAC condensed, linker removed
[1] = target: Fuc(a1-2)Gal(b1-3)GalNAc
In short: (§1)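 Glycan array data came from 3228 arrays in the Consortium for Functional Glycomics database, and only arrays with an available protein sequence were kept. Glycan names were put into IUPAC-condensed notation, and columns mapping to the same glycan were averaged. The binding signal is a within-array Z-score, averaged across arrays of one protein sequence run at different concentrations or buffers and across linkers. A negative Z-score can be read as non-binding.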

[2] = target: Fuc(a1-2)Gal(b1-3)GalNAc(b1-4)[Neu5Ac(a2-3)]Gal(b1-4)Glc
In short: as §1

[3] = target: Fuc(a1-2)Gal(b1-4)[Fuc(a1-3)]GlcNAc
In short: as §1

[4] = target: Fuc(a1-2)Gal(b1-4)[Fuc(a1-3)]GlcNAc(b1-3)Gal(b1-4)[Fuc(a1-3)]GlcNAc
In short: as §1

[5] = target: Fuc(a1-2)Gal(b1-4)[Fuc(a1-3)]GlcNAc(b1-3)Gal(b1-4)[Fuc(a1-3)]GlcNAc(b1-3)Gal(b1-4)[Fuc(a1-3)]GlcNAc
In short: as §1

[6] = target: Fuc(b1-3)GlcNAc
In short: as §1

[7] = target: Gal(a1-3)Gal
In short: as §1

[8] = target: Gal(b1-4)Glc6S
In short: as §1

[9] = target: Gal3S(b1-4)GlcNAc6S
In short: as §1

[10] = target: Gal3S6S(b1-4)GlcNAc
In short: as §1

[11] = target: Gal3S6S(b1-4)GlcNAc6S
In short: as §1

[12] = target: Gal6S(b1-4)Glc6S
In short: as §1

[13] = target: GalNAc(a1-3)GalNAc
In short: as §1

[14] = target: GalNAc(b1-4)GlcNAc
In short: as §1

[15] = target: Neu5Ac(a2-3)Gal(b1-3)GlcNAc
In short: as §1

[16] = target: Neu5Ac(a2-3)GalNAc
In short: as §1

[17] = target: Neu5Gc(a2-3)Gal(b1-4)[Fuc(a1-3)]GlcNAc
In short: as §1

[18] = target: Fuc(a1-4)GlcNAc
In short: as §1

[19] = target: Gal(a1-3)[Gal(a1-4)]Gal(b1-4)GlcNAc
In short: as §1

[20] = target: Gal(b1-3)GalNAc(b1-3)Gal(a1-4)Gal(b1-4)Glc
In short: as §1

[21] = target: Gal(b1-4)GalNAc(b1-3)[Fuc(a1-2)]Gal(b1-4)GlcNAc
In short: as §1

[22] = target: Gal(b1-4)GlcNAc(b1-3)GalNAc
In short: as §1

[23] = target: Gal(b1-4)GlcNAc(b1-6)GalNAc
In short: as §1

[24] = target: GalNAc(b1-3)GalNAc
In short: as §1

[25] = target: GlcNAc(b1-2)Gal(b1-3)GalNAc
In short: as §1

[26] = target: GlcNAc(b1-3)Gal(b1-3)GalNAc
In short: as §1

[27] = target: GlcNAc(b1-3)GalNAc
In short: as §1

[28] = target: GlcNAc(b1-6)Gal(b1-4)GlcNAc
In short: as §1

[29] = target: Man(a1-2)Man(a1-3)[Man(a1-6)]Man(a1-6)[Man(a1-2)Man(a1-3)]Man(b1-4)GlcNAc(b1-4)GlcNAc
In short: as §1

[30] = target: Man(b1-4)GlcNAc
In short: as §1

[31] = target: Neu5Ac(a2-8)Neu5Ac(a2-8)Neu5Ac
In short: as §1

Row | Binder | glycan array binding signal (z-score) [1] | glycan array binding signal (z-score) [2] | glycan array binding signal (z-score) [3] | glycan array binding signal (z-score) [4] | glycan array binding signal (z-score) [5] | glycan array binding signal (z-score) [6] | glycan array binding signal (z-score) [7] | glycan array binding signal (z-score) [8] | glycan array binding signal (z-score) [9] | glycan array binding signal (z-score) [10] | glycan array binding signal (z-score) [11] | glycan array binding signal (z-score) [12] | glycan array binding signal (z-score) [13] | glycan array binding signal (z-score) [14] | glycan array binding signal (z-score) [15] | glycan array binding signal (z-score) [16] | glycan array binding signal (z-score) [17] | glycan array binding signal (z-score) [18] | glycan array binding signal (z-score) [19] | glycan array binding signal (z-score) [20] | glycan array binding signal (z-score) [21] | glycan array binding signal (z-score) [22] | glycan array binding signal (z-score) [23] | glycan array binding signal (z-score) [24] | glycan array binding signal (z-score) [25] | glycan array binding signal (z-score) [26] | glycan array binding signal (z-score) [27] | glycan array binding signal (z-score) [28] | glycan array binding signal (z-score) [29] | glycan array binding signal (z-score) [30] | glycan array binding signal (z-score) [31]
1 | MIG/CXCL9 (Homo sapiens) (protein) TPVVRKGRCSCISTNQGTIHLQSLKDLKQFAPSPSCEKIEIIIATLKNGVQTCLNPDSADVKELIKKTEKQVSQKKKQKNGKKHQKKKVLKVRKSQRSRQKKTT | -0.29 | -0.193 | -0.26 | -0.383 | -0.37 | -0.209 | -0.114 | 0.015 | 2.28 | 2.35 | 5.28 | 2.35 | 0.274 | -0.358 | -0.037 | -0.254 | -0.288 | – | – | – | – | – | – | – | – | – | – | – | – | – | –
2 | MPA (Maclura pomifera) (protein) GVTFDDGAYTGIREINFEYNSETAIGGLRVTYDLNGMPFVAEDHKSFITGFKPVKISLEFPSEYIVEVSGYVGKVEGYTVIRSLTFKTNKQTYGPYGVTNGTPFSLPIENGLIVGFKGSIGYWLDYFSIYLSLNGPNGKSQSIIVGPWGDRVTN | 2.25 | – | – | – | – | – | – | – | – | -0.233 | – | – | – | – | – | – | – | -0.223 | -0.16 | -0.24 | -0.249 | 5.97 | -0.161 | 6.31 | 5.63 | 3.46 | 6.85 | -0.229 | -0.244 | -0.24 | -0.244
